# High-throughput results deposited in PubChem by National Center for Advancing Translational Sciences (NCATS).
# This is a sample that favours compounds with a hit; in the whole collection about 12% have one here.
# SARS PLP yeast: inhibitors of SARS-CoV papain-like protease in yeast; S. cerevisiae expressing SARS-CoV PLpro, growth rescue; Potency, µM (doses to about 32.9 µM), inactives show at the highest dose activity, positive = growth rescue, usual class: activators; actives 0.19% (n = 330,000); calls by dose curve; also: 0% is about no effect; nearly all actives have a fitted effect of over 55% in size
# Pf growth 48h: inhibits P. falciparum growth in the first generation, 48 h; Potency, µM (titrated, usually from 28.7 µM), without a hit: at the highest dose activity change, negative = inhibition, usual class: inhibitors; actives 5.9% (n = 310,000); P. falciparum luciferase growth in erythrocytes, 48 h; also: % is scaled to controls: 0 for no effect and ±100 for the full control effect
#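 Cell-based growth assay: transgenic P. falciparum expressing firefly luciferase, cultured in red cells within RPMI 1640 containing 0.5% w/v Albumax, 24 mM bicarbonate and gentamycin. A drop in luciferase activity indicates inhibition.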
# Sm TGR block: S. mansoni TGR enzyme inhibition; purified TGR, DTNB reduction, TNB absorbance 405 nm; Potency, µM (top dose mostly 114 µM), for the others: at the highest dose activity change, negative = inhibition, actives largely listed as inhibitors; actives 3% (n = 360,000); Q962Y6; also: % is scaled to controls: 0 for no effect and ±100 for the full control effect; nearly all actives have a fitted effect of over 60% in size
#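 First, TGR (20 nM dispensed) and NADPH were mixed with compound. Second, a 15 min room-temperature incubation followed. Third, further NADPH and then DTNB were added to start the reaction. Finally, TNB absorbance was monitored kinetically.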
# Pf growth 96h: P. falciparum growth inhibition at 96 hour, primary screen for plastid delayed-death inhibitors. Potency, µM (doses to about 28.7 µM), for the others: at the highest dose activity change, negative = inhibition, hits mostly inhibitors. P. falciparum luciferase reporter growth, 96 h. actives 6.9% (n = 320,000); also: % is scaled to controls: 0 for no effect and ±100 for the full control effect
#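 Parasite growth measured via integrated firefly luciferase reporter in P. falciparum. Infected erythrocytes at 2% hematocrit, 0.05% parasitemia final were treated 96 hours at 37 C under 5% CO2, and luminescence was read.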
# An asterisk follows results filed as active; ? = inconclusive; / = no result given; [ ] = dose if it differs, or a comment. Unless noted, calls follow the shape of the dose curve; as a rule, active = well fitted curve in the direction sought with a large enough effect; inconclusive = small, poorly fitted or top-dose-only effect, or another doubt; inactive = no such curve, though single readings can be large; an effect the other way counts as inactive or inconclusive. Potency is read from the fitted curve at half-maximal effect.
SMILES,SARS PLP yeast,Pf growth 48h,Sm TGR block,Pf growth 96h
COc1ccc(CNC(=O)c2cc3ccccn3n2)cc1OC,/,/,11%,/
CCCn1c(SCC(=O)N2CCN(S(=O)(=O)c3ccc(Cl)cc3)CC2)n[nH]c1=O,1%,10µM*,4%,?
O=C(Cc1ccc(F)cc1)Nc1nccs1,-2%,?,0%,?
NN/C(=C\[N+](=O)[O-])Nc1ccc(Cl)cc1,-2%,-12%,2.8µM*,17%
Cc1cccc(CNC(=O)c2cnc3c(-c4cccc(C)c4)c(C)nn3c2C)c1,/,/,-2%,/
CCOC(=O)c1ccc(S(=O)(=O)Nc2nc3cc(S(=O)(=O)NC4=NCCCCC4)ccc3s2)cc1,3%,-1%,37%,13µM*
CC(C)[C@H](NC(=O)N1c2ccccc2NC(=O)[C@@H]1C(C)C)C(=O)N1CCC(C(=O)O)CC1,10%,14%,-5%,-1%
O=C(c1cc(F)ccc1F)C1CCCN(Cc2cc(Cl)ccc2O)C1 (configuration not stated),1%,4.1µM*,-17%,?
COc1ccccc1C(=O)NNC(=O)c1ccccc1Br,2%,10%,4%,10µM*
COc1ccccc1NS(=O)(=O)c1ccc(C)c(C(=O)N2CCCC2)c1,0%,-26%,-7%,20%
CC(NC(=O)Cc1ccccc1)C(=O)O (configuration not stated),3%,-1%,50µM*,?
Cc1ccc(C)c(N2C(=O)CC(Cc3ccccc3)C2=O)c1 (configuration not stated),-1%,2%,-11%,15µM*
CC(NC(=O)C(=O)N1CCCCC1)C(c1cccs1)N1CCN(C)CC1 (configuration not stated),2%,23%,-6%,?
CCCN1Cc2cccc(C(=O)Nc3ccccc3F)c2C1=O,/,/,2%,/
CCOc1ccc(-c2cc(C(=O)NCCCn3ccnc3)c3ccccc3n2)cc1,0%,?,0%,12%
Cc1ccc2cccc(NC(=O)C(F)(F)F)c2n1,0%,0%,-2%,0%
N#C/C(=C\c1ccc([N+](=O)[O-])o1)c1nc2ccccc2[nH]1,-111%,14%,-31%,-11%
CCOC(=O)Cn1c(=O)oc2cc(S(=O)(=O)NCc3cccs3)ccc21,0%,/,5%,13µM*
O=[N+]([O-])c1ccc(/C=C/C2=NN(c3ccccc3)C(c3ccco3)C2)o1 (configuration not stated),-8%,-25%,40µM*,?
CC(C)[C@H](Nc1ccc(C(F)(F)F)cc1[N+](=O)[O-])C(=O)O,2%,5%,0%,0%
O=C(CSc1nnc(-c2cccnc2)o1)c1cc2ccccc2oc1=O,-1%,7.4µM*,?,1%
CC1(C)C(=O)CC[C@@]2(C)[C@H]1CC[C@@]1(C)CC3=C(CC[C@@H]12)[C@@]1(C)CCC(=O)C(C)(C)[C@@H]1CC3,1%,12µM*,-17%,?
Cc1ccc(Nc2cc(C)nc3ncnn23)cc1,4%,3.7µM*,5%,?
CCN(CC)S(=O)(=O)c1cc(NC(=O)C(C)N(C)CC(=O)Nc2c(C)cccc2C)ccc1C (configuration not stated),-7%,12µM*,0%,12µM*
N=c1c2c3c(sc2ncn1Nc1ccccc1)CCC3,0%,1.7µM*,-10%,2.9µM*
SMILES,SARS PLP yeast,Pf growth 48h,Sm TGR block,Pf growth 96h
CC(Sc1nnc(COc2ccc([N+](=O)[O-])cc2)n1-c1ccccc1)C(=O)O (configuration not stated),0%,-3%,-29%,9.3µM*
O=C(O)CCn1cc(/C=C2/NC(=S)N(c3ccccc3)C2=O)c(-c2ccccc2)n1,11%,-14%,-17%,3.7µM*
CC(NC(=O)COC(=O)c1c[nH]c2ccccc12)c1ccccc1 (configuration not stated),0%,/,/,/
CN(C)C(=O)C1C2NC(=S)N(c3ccccc3)C1(C)Oc1ccccc12 (configuration not stated),-2%,6%,5%,?
Cc1ccc(-c2csc3nc(SCC(=O)Nc4ccc(Cl)c(C(=O)O)c4)[nH]c(=O)c23)cc1,20%,26%,-20%,33%
COc1ccc(-c2nc(C)c(CCNC(=O)c3ccc(F)c(F)c3)s2)cc1,/,/,-2%,/
Cc1cc(Nc2cccc(Cl)c2Cl)n2ncnc2n1,-3%,-2%,5%,?
CC(C)(C)NC(=O)c1ccc(Sc2ccccc2)c([N+](=O)[O-])c1,-5%,10µM*,8%,?
Cn1cc(SCC(=O)Nc2ccc3c(c2)OCO3)c2ccccc21,-8%,/,1%,?
COC(=O)c1sc(NC(=O)c2ccoc2C)nc1C,-27%,135%,1%,2%[5.75 µM]
O=C(/C=C/c1ccco1)NC1=NCCS1,-3%,149%,45µM*,?
Cc1ccccc1/C=N/Nc1ccc(Cl)nn1,-7%,6%,40µM*,3%
C/C(=N\NC(=O)c1ccc(CSc2nncn2C)cc1)c1ccc(Cl)cc1,-2%,-6%,-12%,?
COc1ccc(OC)c(S(=O)(=O)N2CCCC(C(=O)NCc3cccnc3)C2)c1 (configuration not stated),1%,-1%,-3%,25%
CCOc1ccc(CCNC(=O)COC(=O)CNS(=O)(=O)c2ccc(NC(C)=O)cc2)cc1OCC,-2%,?,-2%,8.3µM*
Cc1cccnc1NC(=S)NC(=O)/C=C/c1ccco1,21%,25%,?,/
COC(=O)c1ccc(CN2CCN(Cc3ccc(C(=O)OC)o3)CC2)o1,-2%,-16%,35µM*,?
Cn1c(C(=O)c2ccncc2)cc2ccccc21,-1%,13µM*,19%,?
CC(=O)Nc1ccc(S(=O)(=O)NCCc2ccc(S(N)(=O)=O)cc2)cc1,16%,/,-2%,10µM*
O=C(CCl)c1ccc2[nH]c(=O)oc2c1,-1%,?,11µM*,?
COc1cccc(CNC(=O)C(=O)N2CCC3(CC2)OCCN3S(=O)(=O)c2ccc(C)cc2)c1,5%,-24%,1%,?
CCN(CC)S(=O)(=O)c1cccc(C(=O)Nc2ccc(S(=O)(=O)NC3=NCCCCC3)cc2)c1,-1%,?,-1%,6.6µM*
Cc1onc(-c2ccccc2)c1C(=O)OCCOc1ccc([N+](=O)[O-])cc1[N+](=O)[O-],-2%,/,1%,4.1µM*
